A selection: hits, their analogues and other compounds. The true share with any hit is near 1.4%.
N370S GC mod: N370S glucocerebrosidase modulation, Gaucher chaperone candidate; P04062; N370S GC spleen homogenate, 4MU-glucoside fluorescence; Potency, µM (series often up to 59.4 µM), for the others: at the highest dose activity change, negative = inhibition, most hits filed as inhibitors; actives 0.092% (n = 330,000);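 further: potency means the concentration at half of the fitted maximal effect; 0% = full enzyme activity and -100% = no enzyme basal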
TrxR1 substrate: substrates of rat thioredoxin reductase 1 | purified TrxR1 substrate turnover, NADPH consumption readout | actives 0.01% (n = 390,000) | Potency, µM (highest dose often 114 µM), for the others: at the top dose activity change, negative = substrate turnover | O89049; further: potency means the concentration at half of the fitted maximal effect; on the % scale 0 is the no-effect control and ±100 the full control effect; nearly all actives have a fitted effect of over 50% in size
Target sequence (O89049 whole entry, looked up): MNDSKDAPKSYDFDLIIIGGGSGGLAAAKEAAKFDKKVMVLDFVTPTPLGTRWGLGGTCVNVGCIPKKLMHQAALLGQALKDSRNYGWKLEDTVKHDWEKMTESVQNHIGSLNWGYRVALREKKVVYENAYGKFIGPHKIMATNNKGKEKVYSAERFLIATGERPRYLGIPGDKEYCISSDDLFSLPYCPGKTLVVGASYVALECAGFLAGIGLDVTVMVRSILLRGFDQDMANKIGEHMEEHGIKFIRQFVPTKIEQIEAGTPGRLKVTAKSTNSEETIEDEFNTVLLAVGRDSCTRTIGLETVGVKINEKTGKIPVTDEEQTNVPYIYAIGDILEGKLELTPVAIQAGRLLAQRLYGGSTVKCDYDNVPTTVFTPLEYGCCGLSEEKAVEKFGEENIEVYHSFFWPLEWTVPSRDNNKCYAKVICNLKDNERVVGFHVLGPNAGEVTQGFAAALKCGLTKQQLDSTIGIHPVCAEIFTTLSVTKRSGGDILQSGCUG
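Rat TrxR1, dispensed at 90 nM, was prereduced with 400 uM NADPH (final) for 5 min at ~22 deg C, then incubated with compound 15 min before 400 uM selenite. A first-read NADPH fluorescence drop versus no-compound background flagged substrates.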
A-T KAP1 phos: potential ataxia-telangiectasia treatment; Potency, µM (doses to about 57.5 µM), inactives show at the highest dose activation, actives largely listed as activators; actives 0.19% (n = 320,000); F2112 A-T fibroblasts, KAP-1 phosphorylation AlphaLISA; neocarzinostatin DNA damage 30 min before lysis; further: potency means the concentration at half of the fitted maximal effect; % of control where 0% means no effect; nearly all actives have a fitted effect of over 45% in size
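hTERT-immortalized A-T patient fibroblasts (F2112), 500 cells/well in OPTI-MEM, 1% FBS, got compounds for 60 min, then NCS for 30 min at 37C. Lysates were then assayed for phospho-KAP-1 by AlphaLISA (anti-pKAP1 donor, anti-KAP1 acceptor beads), 6 hr at 25C.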
TrxR1 inh: blocks rat thioredoxin reductase 1. O89049. recombinant rTrxR1, NADPH fluorescence consumption, selenite substrate. Potency, µM (titrated, usually from 114 µM), without a hit: top-dose activity change, negative = inhibition, usual class: inhibitors. actives 1% (n = 390,000). AID 588453; further: potency means the concentration at half of the fitted maximal effect; on the % scale 0 is the no-effect control and ±100 the full control effect; nearly all actives have a fitted effect of over 65% in size
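Rat TrxR1 (90 nM in the dispensed reagent) was pre-reduced with 400 uM NADPH for 5 min at room temperature, then incubated with compound for 15 min. After 400 uM selenite was added, NADPH fluorescence (Ex 340/Em 450 nm) was followed for 8 min.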
Akt phos inh: blocks phosphorylation of Akt; activity change, % for hits at 50 µM; actives 0.32% (n = 360,000); Neuro2A IGF-stimulated pAkt S473 HTRF, 20 min; active compounds read low; AID 651550; in the data active means activity change below about -80%; inconclusive means mostly about -51% to -80%; further: on the % scale 0 is the no-effect control and ±100 the full control effect
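Single-point screen (50 µM final compound) in Neuro2A cells stimulated 20 min with 6 nM IGF at 37 deg C. After lysis, Ser473-phosphorylated Akt read by HTRF (ex 330 nm, em 615/665 nm) as the 665/615 ratio.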
Pin1 inh: human Pin1 inhibition. Potency, µM (titrated, usually from 115 µM), without a hit: top-dose activity, negative = inhibition, actives largely listed as inhibitors. Q13526. Pin1 FP peptide displacement, HiFluor488, 10 min. AID 504891. actives 0.009% (n = 390,000); active means well fitted inhibition curve with a large enough effect in the polarisation, with a control signal flat, not every such curve was filed as active; inconclusive means small, poorly fitted or top-dose-only effect, or effect the other way, or a change in a side signal; inactive means no such curve, though single readings can be large or run the other way; the % refers to the polarisation; further: potency means the concentration at half of the fitted maximal effect; on the % scale 0 is the no-effect control and ±100 the full control effect
Target sequence (Q13526 whole entry, looked up): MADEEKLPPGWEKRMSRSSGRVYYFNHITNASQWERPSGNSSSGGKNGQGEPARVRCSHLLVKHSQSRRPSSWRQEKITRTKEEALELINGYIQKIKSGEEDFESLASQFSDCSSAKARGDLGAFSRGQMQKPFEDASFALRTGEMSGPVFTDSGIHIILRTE
Numbers without * were called inactive; ! = not confirmed by another sample; [ ] = another dose, or the depositor's remark. Unless noted, the call rests on the fitted dose curve; in most records, active means well fitted curve in the direction sought with a large enough effect; inconclusive means small, poorly fitted or top-dose-only effect, or another doubt; inactive means no such curve, though single readings can be large; an effect the other way counts as inactive or inconclusive.

Screening CCc1ccc(N2C(=O)NC(=O)/C(=C/c3ccsc3)C2=O)cc1 returned N370S GC mod -3.9% and A-T KAP1 phos 0.9%.
For CCCSC(=O)Cl the results were N370S GC mod 12.4%.
CSc1ncc(/C=C2/C(=O)NC(=O)N(C)C2=O)cn1 was read as N370S GC mod 0.3%, TrxR1 substrate -0.4%, A-T KAP1 phos -2.9%, TrxR1 inh 14.1µM*, Akt phos inh inactive and Pin1 inh -2.6%.
`Cc1nc2c(=O)n(C)c(=O)nc-2n(C)n1` gave N370S GC mod 29.3%, TrxR1 substrate 35.5µM*, A-T KAP1 phos 0.5%, TrxR1 inh 50.1µM*, Akt phos inh inactive and Pin1 inh inconclusive.
`CCOC(=O)N1CCN(/[N+]([O-])=N/Oc2ccc([N+](=O)[O-])cc2[N+](=O)[O-])CC1C` (configuration not stated) gave N370S GC mod -10.8%, TrxR1 substrate -15.8%, TrxR1 inh inconclusive and Pin1 inh -2.8%.
For C=CC=O the results were N370S GC mod 8.6%.
Screening CCCCCCCCCC[Si](C)(C)CCC(=O)NC(Cc1ccc(C)cc1)c1ccccc1 (configuration not stated) returned N370S GC mod -3.0%, TrxR1 substrate 6.8%[57.1 µM] and TrxR1 inh 21.1%[57.1 µM].
Screening CN[C@@H](C)[C@H](O)c1ccccc1 returned N370S GC mod -24.4%, TrxR1 substrate -1.9% and TrxR1 inh 25.1µM*!.
Screening Cc1ccc(S(=O)(=O)Oc2ccccc2C=C2C(=O)N(C)C(=O)N(C)C2=O)cc1 returned N370S GC mod 14.7%, TrxR1 substrate -2.6%, A-T KAP1 phos 7.8%, TrxR1 inh 50.1µM*, Akt phos inh inactive and Pin1 inh -3.0%.
`CN1C(=O)/C(=C\c2ccc(N3CCCCCC3)cc2)C(=O)NC1=S` gave N370S GC mod 2.5%, TrxR1 substrate -2.2%, A-T KAP1 phos 0.6%, TrxR1 inh 20µM*, Akt phos inh inactive and Pin1 inh 32.8%.
CCCCN1C(=O)/C(=C/c2ccc(N3CCCCCC3)cc2)C(=O)NC1=S was read as N370S GC mod 25.4% and A-T KAP1 phos 0.9%.
For Cn1nc(-c2ccccc2)nc2c(=O)n(C)c(=O)nc1-2 the results were TrxR1 substrate 39.8µM* and TrxR1 inh inconclusive.
For CC(=O)N1CC(=O)Nc2ccc(Cl)cc2C1c1ccccc1 (configuration not stated) the results were N370S GC mod -12.0%, TrxR1 substrate 2.4%, A-T KAP1 phos 25.1µM*, TrxR1 inh 27.0%, Akt phos inh inactive and Pin1 inh -6.7%.
Screening CCOP(=O)(C1=C(O)C(=O)C(C(C)(C)C)=CC1=O)c1ccccc1 (configuration not stated) returned N370S GC mod -10.9%, TrxR1 substrate 8.3%, A-T KAP1 phos 1.9%, TrxR1 inh 4.47µM*, Akt phos inh inactive and Pin1 inh inconclusive.
Screening N#CC(O)c1ccccc1 (configuration not stated) returned N370S GC mod -17.0%.
CSc1ncc(/C=C2/C(=O)NC(=O)N(C3CCCCC3)C2=O)cn1 was read as N370S GC mod 2.6%, TrxR1 substrate 7.0%[57.1 µM], A-T KAP1 phos 27.6%, TrxR1 inh 11.2µM*, Akt phos inh inactive and Pin1 inh 34.0%.
Screening CCCCN1C(=O)NC(=O)/C(=C/c2cnc(SC)nc2)C1=O returned N370S GC mod 0.8%, TrxR1 substrate 2.8%[57.1 µM], A-T KAP1 phos 2.0%, TrxR1 inh inconclusive, Akt phos inh inactive and Pin1 inh 6.5%.
`Cc1ccc(CNc2cc(C)nc3nc(-c4ccc(C)cc4)nn23)cc1` gave TrxR1 substrate -0.8%[57.1 µM], TrxR1 inh 22.0%[57.1 µM] and Pin1 inh inconclusive.
Screening [Hg+][c]1ccccc1 returned TrxR1 substrate -0.7% and TrxR1 inh inconclusive.
O=C(OCc1cc(=O)n2nc(C3CC3)sc2n1)c1ccc(NC(=O)c2ccccc2Cl)cc1 was read as TrxR1 substrate 1.7%[57.1 µM], TrxR1 inh 8.3%[57.1 µM] and Pin1 inh inconclusive.
`CCC(C)N1C(=O)/C(=C\c2cc3c4c(c2)CCCN4CCC3)C(=O)NC1=S` (configuration not stated) gave N370S GC mod -3.8%, TrxR1 substrate -0.8%, A-T KAP1 phos 5.5%, TrxR1 inh 31.6µM*, Akt phos inh inactive and Pin1 inh 3.0%.
`CN[C@H](C)[C@H](O)c1ccccc1` gave N370S GC mod -15.0%, TrxR1 substrate 2.2%, TrxR1 inh 13.4%, Akt phos inh inactive and Pin1 inh 2.3%.
For Cc1ccc(C)c(N2CCN(c3nc4ccc(Cl)cc4n4cnnc34)CC2)c1 the results were TrxR1 substrate 29.5%, TrxR1 inh 10.6% and Pin1 inh 0.6%.
CCOC(=O)N1CCCN(/[N+]([O-])=N/Oc2ccc([N+](=O)[O-])cc2[N+](=O)[O-])CC1 was read as N370S GC mod -4.9%, TrxR1 substrate -11.4%, TrxR1 inh 15.8µM* and Pin1 inh -6.9%.
Screening Cc1cc(N2CCCCC2)ccc1C=C1C(=O)N(C)C(=S)N(C)C1=O returned N370S GC mod -13.4%, TrxR1 substrate -1.0%, A-T KAP1 phos 7.6%, TrxR1 inh 11.2µM*, Akt phos inh inactive and Pin1 inh 19.2%.
`CCC(C)N1C(=O)/C(=C\c2cnc(N(C)C)nc2)C(=O)NC1=S` (configuration not stated) gave N370S GC mod -2.3%, TrxR1 substrate 8.8%[57.1 µM], A-T KAP1 phos 23.2%, TrxR1 inh 14.1µM*, Akt phos inh inactive and Pin1 inh 22.5%.
For CCC(C)N1C(=O)/C(=C\c2ccc(N3CCCCCC3)cc2)C(=O)NC1=S (configuration not stated) the results were N370S GC mod -0.3%, TrxR1 substrate 4.5%[57.1 µM], A-T KAP1 phos 0.8%, TrxR1 inh 8.91µM*, Akt phos inh inactive and Pin1 inh inconclusive.
For CCOP(=O)(OCC)C(O)c1ccccc1 (configuration not stated) the results were N370S GC mod 0.2%, TrxR1 substrate 2.0%, A-T KAP1 phos 1.8%, TrxR1 inh 20.8%, Akt phos inh inactive and Pin1 inh 4.1%.
Screening C(CCOCC1CO1)COCC1CO1 (configuration not stated) returned N370S GC mod -1.7%.
Screening NC(Cc1ccc(N(CCCl)CCCl)cc1)C(=O)O (configuration not stated) returned N370S GC mod -2.6%, TrxR1 substrate 3.4%[57.1 µM] and TrxR1 inh 39.8µM*.
